Here are results for 5 molecules from PubChem BioAssay.

SMILES strings stand for the structures. Calls of active or inactive are those of the source. Unless noted, no rule for the calls is given here.

Assay [1] deals with Wnt5a (protein binding on small-molecule microarray). The assay can be described thus: Wnt5a binders on small-molecule microarray, primary screen, biophysical, 635/667 nm fluorescence (AID 1142).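 Also: fluorescence read at 667 nm with signal to noise per printed feature.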 The settings on record: 635 nm fluorescence, higher = more signal.
Assay [2] is described as follows: cell viability in Huh7 cells, primary screen, cytotoxicity control for HCV replication inhibitor project, CellTiter-Glo luminescence, basal, 48 h (AID 1143).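 Also: Huh7 hepatoma cells carrying a hepatitis C replication reporter with no stimulus; test concentration not given here.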 Conditions: Huh7 HCV replicon, higher = more signal, called active from +8 up or from −8 down.
Assay [3] in a line: P. aeruginosa biofilm formation inhibitors, primary screen, PAO1 strain, BacTiter-Glo luminescence, LB-PBS (AID 1144). Conditions: 12 h, higher = more signal.
The nature of assay [4]: CREB reporter modulators without forskolin, primary screen, cell-based, PC12, CRE-LacZ reporter, unstimulated (AID 1145). Conditions: no forskolin, luminescence, 4.5 h, higher = more signal, called active from +8 up or from −8 down.
The nature of assay [5]: CREB reporter modulators under forskolin, primary screen, cell-based, PC12, CRE-LacZ reporter, forskolin-stimulated (AID 1146).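 Also: PC12 cells with 6xCRE LacZ reporter stimulated by forskolin 10 µM; beta-galactosidase reporter signal reflecting CREB driven transcription.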 The settings on record: luminescence, 4.5 h, higher = more signal, called active from +8 up or from −8 down.
The target in assay [6] is Streptavidin (Streptomyces avidinii) (UniProt P22629). Briefly: streptavidin binders on small-molecule microarray, primary screen, artefact control for SMM compound annotation, biophysical, 635/667 nm fluorescence (AID 1147).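 Also: signal reflects streptavidin binding to arrayed compounds as a control protein.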 Conditions: streptavidin binding, higher = more signal.
A short description of assay [7]: small-molecule binders of probe aInhba, primary screen, biochemical, small-molecule microarray, 635/667 nm fluorescence (AID 1148).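 Also: score merges 667nm spot fluorescence with signal-to-noise for antibody binding to printed compounds.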 Conditions: higher = more signal.
Assay [8] addresses Torsin-1A (Homo sapiens) (UniProt O14656). Briefly: torsin A binders from cell lysate, primary screen, small-molecule microarray, wild-type, 635/667 nm (AID 1149). The settings on record: COS7 hTOR1A-WT lysate, 635 nm fluorescence, higher = more signal.
Assay [9] has the same target. Briefly: small-molecule binders of mutant TOR1A in lysate, primary screen, cell lysate, small-molecule microarray, COS7 lysate, 635/667 nm fluorescence (AID 1150).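 Also: score pools 667 nm emission and signal to noise measuring lysate protein binding.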 The settings on record: COS7 hTOR1A mutant lysate, 635 nm fluorescence, higher = more signal.
Assay [10] relates to Sonic hedgehog protein (Shh). Briefly: small-molecule binders of Shh protein, primary screen, biochemical, small-molecule microarray, 635/667 nm fluorescence (AID 1151).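 Also: Shh protein binding to compounds spotted on small-molecule microarray slides; score combines spot fluorescence intensity with signal-to-noise across triplicate slides.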 Conditions: small-molecule microarray binding, 635 nm fluorescence; higher = more signal.
Assay [11] can be described thus: E. coli DRC41 culture turbidity changes, primary screen, E. coli filamentation inducer project, strain DRC41, OD650, 48 h (AID 1152).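 Also: E. coli MC1000 strain DRC41 lacking acrAB efflux pump and sulA.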 Conditions: E. coli DRC41 (acrAB sulA), higher = more signal, called active from +8 up or from −8 down.
Assay [12] can be described thus: small-molecule binders of probe aLefty1, primary screen, biochemical, small-molecule microarray, 635/667 nm fluorescence (AID 1153).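 Also: score merges spot fluorescence with signal-to-noise ratio from the scanned slide images.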 The settings on record: higher = more signal.
Assay [13] can be described thus: PSAC antagonists in infected red cells, primary screen, cell-based, P. falciparum Indochina, OD700, 1 h (AID 1154). The settings on record: P. falciparum Indochina infected RBC osmotic lysis, higher = more signal, called active from +8 up or from −8 down.
Assay [14] can be described thus: PSAC antagonists in infected red cells, primary screen, cell-based, P. falciparum Indochina, OD700, 2 h (AID 1155).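 Also: lysis reports solute entry through the parasite surface anion channel PSAC; channel blockers reduce lysis of infected cells.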 The settings on record: P. falciparum Indochina infected erythrocytes, osmotic lysis OD700; higher = more signal, called active from +8 up or from −8 down.
Assay [15] can be described thus: osmotic lysis modulators in infected erythrocytes, primary screen, PSAC antagonist project, cell-based, P. falciparum Indochina, OD700, 3 h (AID 1156). Conditions: higher = more signal, called active from +8 up or from −8 down.
Assay [16] can be described thus: PSAC antagonists in infected red cells, primary screen, cell-based, P. falciparum Indochina, OD700, 18 h (AID 1157). The settings on record: P. falciparum Indochina infected erythrocytes, osmotic lysis OD700, 18 h; higher = more signal, called active from +8 up or from −8 down.
The nature of assay [17]: modulators of S6 phosphorylation in cells, primary screen, cell-based, A549, cytoblot, luminescence, serum-stimulated (AID 1158).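 Also: serum-stimulated A549 lung adenocarcinoma cells; signal is phosphorylated S6 detected by cytoblot immunostaining with HRP secondary.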 Conditions: A549 phospho-S6 cytoblot, 5 h, higher = more signal.
Assay [18] has as its target NADPH oxidase 2 (Homo sapiens) (UniProt P04839). Briefly: NOX2-dependent H2O2 signal modulators, primary screen, NOX inhibitor project, cell-based, HEK293-NOX2, PMA-stimulated, Amplex Red fluorescence (AID 1159). Also: test concentration not given here. Conditions: 45 min, higher = more signal, called active from +8 up or from −8 down.
For assay [19], the target named is NADPH oxidase 4 (Homo sapiens) (UniProt Q9NPH5). Briefly: NOX4-dependent H2O2 signal modulators, primary screen, NOX inhibitor project, cell-based, HEK293-NOX4, tetracycline-induced, Amplex Red fluorescence (AID 1160). The settings on record: 45 min, higher = more signal, called active from +8 up or from −8 down.
The target in assay [20] is NADPH oxidase 5 (Homo sapiens) (UniProt Q96PH1). Briefly: NOX5-dependent H2O2 signal modulators, primary screen, NOX inhibitor project, cell-based, HEK293-NOX5, Amplex Red fluorescence (AID 1161). The settings on record: HEK293-NOX5, ionomycin, 45 min, higher = more signal.
Sequence of NADPH oxidase 5 (Homo sapiens) (Q96PH1 whole entry, looked up): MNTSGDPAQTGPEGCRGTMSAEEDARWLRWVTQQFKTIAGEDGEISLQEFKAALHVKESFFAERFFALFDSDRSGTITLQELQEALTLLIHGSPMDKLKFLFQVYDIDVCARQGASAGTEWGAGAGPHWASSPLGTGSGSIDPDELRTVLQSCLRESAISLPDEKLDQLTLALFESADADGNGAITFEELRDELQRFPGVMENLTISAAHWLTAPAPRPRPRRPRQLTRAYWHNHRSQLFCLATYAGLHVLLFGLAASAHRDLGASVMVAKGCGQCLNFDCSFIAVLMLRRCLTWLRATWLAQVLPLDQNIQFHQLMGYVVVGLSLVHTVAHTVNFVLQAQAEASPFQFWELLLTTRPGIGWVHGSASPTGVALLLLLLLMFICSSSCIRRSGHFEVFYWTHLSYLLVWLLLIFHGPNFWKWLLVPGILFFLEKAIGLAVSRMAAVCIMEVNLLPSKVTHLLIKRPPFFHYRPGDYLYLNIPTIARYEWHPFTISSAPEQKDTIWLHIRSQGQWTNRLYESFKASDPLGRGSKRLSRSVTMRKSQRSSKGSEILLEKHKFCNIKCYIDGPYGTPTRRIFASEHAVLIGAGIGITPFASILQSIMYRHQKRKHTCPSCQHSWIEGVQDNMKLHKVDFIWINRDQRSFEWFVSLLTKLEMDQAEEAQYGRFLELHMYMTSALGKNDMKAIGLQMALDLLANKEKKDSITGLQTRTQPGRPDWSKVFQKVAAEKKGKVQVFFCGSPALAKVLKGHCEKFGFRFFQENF

Sequence of NADPH oxidase 4 (Homo sapiens) (Q9NPH5 whole entry, looked up): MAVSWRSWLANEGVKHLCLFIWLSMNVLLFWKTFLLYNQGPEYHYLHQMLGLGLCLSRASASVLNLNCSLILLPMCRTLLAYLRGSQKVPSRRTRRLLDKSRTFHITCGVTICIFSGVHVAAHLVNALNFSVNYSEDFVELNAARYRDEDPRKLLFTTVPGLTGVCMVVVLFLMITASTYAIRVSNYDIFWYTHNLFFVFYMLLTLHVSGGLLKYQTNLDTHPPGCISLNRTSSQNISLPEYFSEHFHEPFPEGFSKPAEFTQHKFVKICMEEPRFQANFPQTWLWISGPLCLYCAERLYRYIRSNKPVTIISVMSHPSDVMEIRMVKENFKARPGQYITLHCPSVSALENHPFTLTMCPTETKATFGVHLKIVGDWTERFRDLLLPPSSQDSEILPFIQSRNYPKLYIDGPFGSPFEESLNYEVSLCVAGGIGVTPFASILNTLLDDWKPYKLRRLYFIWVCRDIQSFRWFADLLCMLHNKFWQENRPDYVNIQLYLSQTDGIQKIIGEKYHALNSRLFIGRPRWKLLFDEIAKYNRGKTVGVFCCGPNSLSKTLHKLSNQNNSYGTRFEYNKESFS
Sequence of Torsin-1A (Homo sapiens) (O14656 whole entry, looked up): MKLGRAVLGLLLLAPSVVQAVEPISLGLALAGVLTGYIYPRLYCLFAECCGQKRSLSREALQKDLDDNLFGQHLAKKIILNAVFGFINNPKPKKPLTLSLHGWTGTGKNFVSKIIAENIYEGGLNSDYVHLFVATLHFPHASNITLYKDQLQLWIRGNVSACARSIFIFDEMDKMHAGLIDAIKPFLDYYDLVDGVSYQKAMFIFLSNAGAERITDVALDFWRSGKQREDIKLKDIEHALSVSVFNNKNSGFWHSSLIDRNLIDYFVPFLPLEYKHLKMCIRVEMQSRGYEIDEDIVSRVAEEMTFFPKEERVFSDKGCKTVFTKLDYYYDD
Sequence of NADPH oxidase 2 (Homo sapiens) (P04839 whole entry, looked up): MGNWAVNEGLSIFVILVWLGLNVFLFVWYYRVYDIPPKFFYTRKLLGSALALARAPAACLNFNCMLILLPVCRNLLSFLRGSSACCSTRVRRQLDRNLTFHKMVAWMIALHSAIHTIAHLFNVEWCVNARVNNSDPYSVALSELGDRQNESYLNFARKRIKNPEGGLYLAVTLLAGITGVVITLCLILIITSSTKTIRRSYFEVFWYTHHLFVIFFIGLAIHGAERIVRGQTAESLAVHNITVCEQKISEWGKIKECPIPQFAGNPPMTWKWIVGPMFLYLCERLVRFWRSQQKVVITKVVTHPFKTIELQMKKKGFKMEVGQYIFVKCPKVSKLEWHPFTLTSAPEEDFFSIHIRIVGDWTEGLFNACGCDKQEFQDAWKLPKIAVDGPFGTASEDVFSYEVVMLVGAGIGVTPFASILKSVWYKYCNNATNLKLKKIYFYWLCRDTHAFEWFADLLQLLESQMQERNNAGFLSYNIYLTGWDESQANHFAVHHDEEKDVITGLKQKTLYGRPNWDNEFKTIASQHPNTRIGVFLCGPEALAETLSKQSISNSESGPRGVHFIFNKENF
Sequence of Streptavidin (Streptomyces avidinii) (P22629 whole entry, looked up): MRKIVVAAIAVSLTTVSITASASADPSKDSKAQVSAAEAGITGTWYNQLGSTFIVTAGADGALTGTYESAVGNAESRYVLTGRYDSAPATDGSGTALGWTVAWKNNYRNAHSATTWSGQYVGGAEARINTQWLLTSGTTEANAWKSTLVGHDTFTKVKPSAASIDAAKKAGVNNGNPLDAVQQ

`CCCCCC1=C2CNC(C)(C(=O)OC)C=C2C(C)C1=O` (stereo not given): the composite z-score was 0.0456 in assay [1]; -0.162 in [6]; 0.0319 in [7]; -0.92 with Torsin-1A (Homo sapiens) [8]; -0.38 in the assay with Torsin-1A (Homo sapiens) [9]; -0.134 in assay [10]. In addition, in [12], the composite z-score was -0.0236. Also, the z-score in [2] was -0.169 (inactive); in [3], 0.18 (inactive); in [4], 1.34 (inactive); in assay [5], 1.76 (inactive); in assay [11], -1.81 (inactive); in assay [13] it was 0.585 (inactive). For the same molecule, the z-score in [14] is 0.0544 (inactive); in [15], 0.777 (inactive); in assay [16], 0.373 (inactive); in assay [17], -0.628; in assay [18] it was 0.116 (inactive); in assay [19], -2.6 (inactive). Besides, the z-score in assay [20] was -3.07.
`C=CCOC(=O)[C@@]1(Cc2ccccc2)C[C@H]2CO[C@H](c3ccc(OC)cc3)N2C1=O`: the composite z-score was -0.0728 in assay [1]; 0.911 in [6]; -0.0719 in assay [7]; 0.91 with Torsin-1A (Homo sapiens) [8]; 0.456 with Torsin-1A (Homo sapiens) [9]; 0.235 in assay [10]. In assay [12], this molecule returned a composite z-score of -0.338. The z-score is -1.08 (inactive) in assay [2]; 0.572 (inactive) in assay [3]; 2.72 (inactive) in assay [4]; 0.892 (inactive) in assay [5]; -0.0282 (inactive) in [11]; 1.36 (inactive) in assay [13]. Besides, the z-score in assay [14] was 0.522 (inactive); in assay [15] it was -0.256 (inactive); in [16], 0.0894 (inactive); in assay [17], -0.673; in assay [18] it was 0.826 (inactive); in [19], -0.213 (inactive). The molecule further had a z-score in assay [20] of -1.93.
As for `CCCC#C[Si](O[C@H](CC)c1cn([C@H](C)c2ccccc2)nn1)(C(C)C)C(C)C`, the composite z-score in [1] is 0.0759; in [6], -0.121; in assay [7] it was 0.143; with Torsin-1A (Homo sapiens) [8] it was 0.575; in the assay with Torsin-1A (Homo sapiens) [9], 0.95; in assay [10], 0.275. In assay [12], this molecule gave a composite z-score of 0.28. In addition, the z-score in [2] was -0.746 (inactive); in assay [3], -0.616 (inactive); in assay [4], -0.621 (inactive); in assay [5], -0.929 (inactive); in assay [11], 2.53 (inactive); in assay [13] it was 1.01 (inactive). Also, the z-score in assay [14] is 1.05 (inactive); in [15], -0.302 (inactive); in assay [16], 0.357 (inactive); in assay [17] it was 0.364; in assay [18], 0.177 (inactive); in [19], 0.00728 (inactive). In addition, in assay [20], the z-score was found to be 0.7.
In the case of `COc1ccc([Si](C)(C)[C@@H]2[C@@H](CCO)O[C@]3(C(=O)N(Cc4ccccc4)c4ccc(NC(=O)[C@H](C)O)cc43)[C@H]2C)cc1`, the composite z-score in assay [1] came to 0.514; in [6] it was 0.753; in [7] it was 0.108; in the assay with Torsin-1A (Homo sapiens) [8], 1.05; in the assay with Torsin-1A (Homo sapiens) [9] it was 0.854; in [10], 1.95. For the same molecule, in assay [12], the composite z-score is 0.621. The z-score was -7.95 (inactive) in [2]; -1.07 (inactive) in [3]; 12.2 (active) in [4]; -0.161 (inactive) in assay [5]; 0.573 (inactive) in assay [11]; 12.8 (active) in [13]. Further, the z-score is 2.77 (inactive) in [14]; -0.919 (inactive) in assay [15]; 1.92 (inactive) in assay [16]; 0.402 in [17]; 0.77 (inactive) in [18]; 0.452 (inactive) in assay [19]. In assay [20], this molecule registered a z-score of 1.8.
For the molecule `CCOC(=O)C[C@H]1[C@H](OC(=O)c2cc3ccccc3oc2=O)[C@@H](NC(=O)CC(C)C)c2cc(OCCCO)ccc2N1C(=O)c1ccc2ccccc2n1`, the composite z-score in assay [1] was -0.0457; in assay [6] it was 0.138; in assay [7] it was -0.128; with Torsin-1A (Homo sapiens) [8], -0.0914; with Torsin-1A (Homo sapiens) [9], 0.234; in assay [10], 1.41. This molecule showed a composite z-score in [12] of -0.0061. Besides, the z-score in assay [2] was 0.152 (inactive); in [3], 0.152 (inactive); in assay [4], 4.46 (inactive); in [5], 0.446 (inactive); in [11] it was -0.618 (inactive); in [13], 9.02 (active). Further, the z-score was 1.25 (inactive) in assay [14]; 0.609 (inactive) in assay [15]; 0.647 (inactive) in [16]; -0.679 in [17]; 1.01 (inactive) in assay [18]; 1.23 (inactive) in assay [19]. The molecule also returned a z-score in assay [20] of 0.7.
